PubChem BioAssay AID1159580 (chemical genetic matrix, 2015)
Screen size: about 5,500 compounds; about 2,000 (36%) were called active. Not shown: some 18% with an inconclusive outcome. This is one part of the list. Unmarked numbers belong to inactive results. No stated cut-off is given here; in the data, active means normalized growth mostly below about 0.91 (no sharp cut-off); inconclusive means no clear call, values can overlap the other calls; inactive means mostly above about 0.92.

Assay: chemical genetic growth profiling, strain panel (AID 1159580);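 further: tested at 20 µM; growth read once vehicle control cultures reached saturation at 30 °C; 1 = growth at the plate median or of vehicle wells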
Settings: growth OD
[1] = S. cerevisiae deletion strains, locus YAL013W, strain DEP1, stronger effect = lower value
[2] = S. cerevisiae deletion strains, locus YBR229C, strain ROT2, stronger effect = lower value
[3] = S. cerevisiae deletion strains, locus YDL101C, strain DUN1, stronger effect = lower value
[4] = S. cerevisiae deletion strains, locus YDL134C, strain PPH21, stronger effect = lower value
[5] = S. cerevisiae deletion strains, locus YDR150W, strain NUM1, stronger effect = lower value
[6] = S. cerevisiae deletion strains, locus YEL061C, strain CIN8, stronger effect = lower value
[7] = S. cerevisiae deletion strains, locus YGR078C, strain PAC10, stronger effect = lower value
[8] = S. cerevisiae deletion strains, locus YHR030C, strain SLT2, stronger effect = lower value
[9] = S. cerevisiae deletion strains, locus YHR087W, strain rtc3, stronger effect = lower value
[10] = S. cerevisiae deletion strains, locus YJR043C, strain POL32, stronger effect = lower value
[11] = S. cerevisiae deletion strains, locus YJR075W, strain HOC1, stronger effect = lower value
[12] = S. cerevisiae deletion strains, locus YKL190W, strain CNB1, stronger effect = lower value
[13] = S. cerevisiae deletion strains, locus YLR039C, strain RIC1, stronger effect = lower value
[14] = S. cerevisiae deletion strains, locus YLR058C, strain SHM2 (second series), stronger effect = lower value
[15] = S. cerevisiae deletion strains, locus YLR085C, strain ARP6, stronger effect = lower value
[16] = S. cerevisiae deletion strains, locus YLR262C, strain YPT6, stronger effect = lower value
[17] = S. cerevisiae deletion strains, locus YML094W, strain GIM5, stronger effect = lower value
[18] = S. cerevisiae deletion strains, locus YMR219W, strain ESC1, stronger effect = lower value
[19] = S. cerevisiae deletion strains, locus YMR263W, strain SAP30, stronger effect = lower value
[20] = S. cerevisiae deletion strains, locus YNL153C, strain GIM3, stronger effect = lower value
[21] = S. cerevisiae deletion strains, locus YNL298W, strain CLA4 (second series), stronger effect = lower value
[22] = S. cerevisiae deletion strains, locus YNL322C, strain KRE1, stronger effect = lower value
[23] = S. cerevisiae deletion strains, locus YNR030W, strain Alg12, stronger effect = lower value
[24] = S. cerevisiae deletion strains, locus YPL055C, strain LGE1, stronger effect = lower value
[25] = S. cerevisiae deletion strains, locus YPL241C, strain CIN2, stronger effect = lower value
[26] = S. cerevisiae deletion strains, locus YPR135W, strain CTF4, stronger effect = lower value
[27] = S. cerevisiae strains, strain wild type, stronger effect = lower value

O=C(O)CSC1CCS(=O)(=O)C1 (stereo not given)
normalized growth [1]: 1.02 | normalized growth [2]: 0.998 | normalized growth (S. cerevisiae deletion strains, locus YCL061C, strain MRC1, stronger effect = lower value): 1.02 | normalized growth [3]: 1.02 | normalized growth [4]: 1.02 | normalized growth [5]: 0.956 | normalized growth [6]: 1.04 | normalized growth [7]: 1.01 | normalized growth [8]: 1.05 | normalized growth [9]: 1.01 | normalized growth [10]: 1 | normalized growth [11]: 1.06 | normalized growth [12]: 1.01 | normalized growth [13]: 1.06 | normalized growth [14]: 1.01 | normalized growth [15]: 1 | normalized growth [16]: 1.06 | normalized growth [17]: 1.03 | normalized growth [18]: 1 | normalized growth [19]: 1 | normalized growth [20]: 0.997 | normalized growth [21]: 1.01 | normalized growth [22]: 1.03 | normalized growth [23]: 1 | normalized growth [24]: 0.906 | normalized growth [25]: 1.01 | normalized growth [26]: 1.02 | normalized growth [27]: 1.01

N=C(N)c1ccccc1
normalized growth [1]: 1.01 | normalized growth (S. cerevisiae deletion strains, locus YAL040C, strain CLN3, stronger effect = lower value): 0.991 | normalized growth (S. cerevisiae deletion strains, locus YCL061C, strain MRC1 (second series), stronger effect = lower value): 1.01 | normalized growth [5]: 1 | normalized growth (S. cerevisiae deletion strains, locus YDR363W, strain ESC2, stronger effect = lower value): 1.01 | normalized growth (S. cerevisiae deletion strains, locus YER002W, strain NOP16, stronger effect = lower value): 1.02 | normalized growth [20]: 1.07 | normalized growth (S. cerevisiae deletion strains, locus YNL175C, strain NOP13, stronger effect = lower value): 0.999 | normalized growth (S. cerevisiae deletion strains, locus YNL197C, strain WHI3, stronger effect = lower value): 1.03 | normalized growth (S. cerevisiae deletion strains, locus YNL224C, strain SQS1, stronger effect = lower value): 1.01 | normalized growth [22]: 1.02 | normalized growth (S. cerevisiae deletion strains, locus YOR083W, strain WHI5 (second series), stronger effect = lower value): 1.06

Cn1c(CSc2ccccc2)n[nH]c1=S
normalized growth [1]: 0.997 | normalized growth [2]: 0.99 | normalized growth [3]: 0.994 | normalized growth [4]: 1.01 | normalized growth [5]: 0.949 | normalized growth [6]: 1.02 | normalized growth [7]: 0.977 | normalized growth [8]: 1.01 | normalized growth [9]: 0.982 | normalized growth [10]: 0.978 | normalized growth [11]: 0.987 | normalized growth [13]: 1.05 | normalized growth [14]: 0.998 | normalized growth [15]: 1.09 | normalized growth [16]: 1.04 | normalized growth [17]: 1.01 | normalized growth [18]: 0.992 | normalized growth [19]: 0.963 | normalized growth (S. cerevisiae deletion strains, locus YMR307W, strain GAS1, stronger effect = lower value): 1.2 | normalized growth [20]: 0.981 | normalized growth [21]: 1.03 | normalized growth [22]: 1.01 | normalized growth [23]: 1.02 | normalized growth [24]: 0.965 | normalized growth [25]: 1.02 | normalized growth [26]: 1.04 | normalized growth [27]: 1.01

NC(=S)CSc1ccccc1
normalized growth [1]: 0.937 | normalized growth [2]: 0.969 | normalized growth [3]: 1.01 | normalized growth [5]: 0.921 | normalized growth [6]: 0.87 (active) | normalized growth [7]: 0.99 | normalized growth (S. cerevisiae deletion strains, locus YGR229C, strain SMI1, stronger effect = lower value): 0.991 | normalized growth [8]: 0.62 (active) | normalized growth [9]: 1.03 | normalized growth (S. cerevisiae deletion strains, locus YJL187C, strain SWE1, stronger effect = lower value): 0.969 | normalized growth [10]: 0.924 | normalized growth [11]: 1.04 | normalized growth [12]: 0.864 (active) | normalized growth [13]: 0.883 | normalized growth [14]: 1 | normalized growth [15]: 0.591 (active) | normalized growth [16]: 0.919 | normalized growth [17]: 0.892 | normalized growth [18]: 0.999 | normalized growth [20]: 0.981 | normalized growth [21]: 0.711 (active) | normalized growth [22]: 1.04 | normalized growth [23]: 0.681 (active) | normalized growth (S. cerevisiae deletion strains, locus YOL006C, strain TOP1, stronger effect = lower value): 0.31 (active) | normalized growth [24]: 0.855 | normalized growth [25]: 0.832 (active) | normalized growth [26]: 0.679 | normalized growth [27]: 0.888 (active)
